PubChem BioAssay (Tox21)
Values joined by “and” are separate entries in the source; they are usually repeats but may differ in a detail not shown here. Identical values can stand only once. Records with an inconclusive call do not appear. Where a call stands in place of a potency, no number is given. Some compounds were tested as several samples or in several runs, with calls that do not always agree. Active and inactive are the calls of the source. Unless noted, the call rests on the fitted dose curve; in most records, active means well fitted curve in the direction sought with a large enough effect in the repeat runs; inconclusive means weak or mixed curves; inactive means no such curve, though single readings can be large; an effect the other way counts as inactive or inconclusive.

Columns and labels:
[1] = qHTS assay to test for compound auto fluorescence at 535 nm (green) in HEK293 cells (AID 720680)
[2] = qHTS assay to test for compound auto fluorescence at 460 nm (blue) in HEK293 cell free culture (AID 720681)
Procedure, shortened: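 Blue fluorescence (Ex 405/Em 460 nm, triamterene-equivalent) was read immediately after pin transfer of compound or DMSO into medium (DMEM, 10% FBS) without cells.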

[3] = qHTS assay to test for compound auto fluorescence at 535 nm (green) in HEK293 cell free culture (AID 720682)
Procedure, shortened: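 Each library compound, or DMSO control, is added by pintool to medium alone, comprising DMEM and 10% FBS. Emission at 535 nm following 485 nm excitation is quantified against fluorescein.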

[4] = qHTS assay to test for compound auto fluorescence at 590 nm (red) in HEK293 cell free culture (AID 720683)
Procedure, shortened: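 Red-channel autofluorescence of compounds in culture medium (DMEM, 10% FBS), no cells, measured at 540/590 nm. Rose Bengal sodium is the reference fluorophore for equivalence.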

[5] = qHTS assay to test for compound auto fluorescence at 590 nm (red) in HepG2 cell free culture (AID 720684)
Procedure, shortened: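 Steps: dispense MEM/10% FBS medium, no cells; pin compound or DMSO vehicle; read red channel, Ex/Em 540/590 nm. Output given as Rose Bengal sodium equivalents.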

[6] = qHTS assay to test for compound auto fluorescence at 460 nm (blue) in HepG2 cell free culture (AID 720685)
Procedure, shortened: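 Compound (23 nL) or DMSO pinned into cell-free MEM with 10% FBS; blue fluorescence read at 405/460 nm excitation/emission, expressed as auto-fluorescence equivalency to triamterene.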

[7] = qHTS assay to test for compound auto fluorescence at 535 nm (green) in HepG2 cell free culture (AID 720686)
[8] = qHTS assay to test for compound auto fluorescence at 460 nm (blue) in HepG2 cells (AID 720687)
Procedure, shortened: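 Blue-channel autofluorescence (Ex/Em 405/460 nm, triamterene-equivalent) was measured after 1 hr compound exposure at 37 C, 5% CO2. Cells were HepG2, plated overnight at 37 C in MEM plus 10% FBS.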

[9] = qHTS assay for identifying genotoxic compounds that show differential cytotoxicity against isogenic chicken DT40 cell lines with known DNA damage response pathways - wild type cell line (AID 743012); further: nearly all actives have a fitted effect of over 60% in size; further: potency means the concentration at half of the fitted maximal effect
Procedure, shortened: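 Using parental DT40 (300 cells/well), compounds delivered in DMSO incubate 40 h at 37 C/5% CO2. CellTiter-Glo reagent then stands 30 min at room temperature, and luminescence gives cell viability.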

[10] = qHTS assay to identify small molecule antagonists of the androgen receptor (AR) signaling pathway using the MDA cell line - cell viability counter screen (AID 743041; further: nearly all actives have a fitted effect of over 45% in size; further: potency means the concentration at half of the fitted maximal effect)
Procedure, shortened: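 Cells were plated at 3,000 per well and left 5 h. Compounds in DMSO were then pinned in, followed by R1881. After 16 h at 37C, CellTiter-Fluor fluorescence gave viability.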

[11] = molecular target: Glucocorticoid receptor (Homo sapiens) (UniProt P04150); test: qHTS assay to identify small molecule agonists of the glucocorticoid receptor (GR) signaling pathway (AID 720691; active means well fitted activation curve with a large enough effect in the signal ratio in the repeat runs, not every such curve was filed as active; the % refers to the signal ratio)
Glucocorticoid receptor (Homo sapiens), sequence (P04150 whole entry, looked up): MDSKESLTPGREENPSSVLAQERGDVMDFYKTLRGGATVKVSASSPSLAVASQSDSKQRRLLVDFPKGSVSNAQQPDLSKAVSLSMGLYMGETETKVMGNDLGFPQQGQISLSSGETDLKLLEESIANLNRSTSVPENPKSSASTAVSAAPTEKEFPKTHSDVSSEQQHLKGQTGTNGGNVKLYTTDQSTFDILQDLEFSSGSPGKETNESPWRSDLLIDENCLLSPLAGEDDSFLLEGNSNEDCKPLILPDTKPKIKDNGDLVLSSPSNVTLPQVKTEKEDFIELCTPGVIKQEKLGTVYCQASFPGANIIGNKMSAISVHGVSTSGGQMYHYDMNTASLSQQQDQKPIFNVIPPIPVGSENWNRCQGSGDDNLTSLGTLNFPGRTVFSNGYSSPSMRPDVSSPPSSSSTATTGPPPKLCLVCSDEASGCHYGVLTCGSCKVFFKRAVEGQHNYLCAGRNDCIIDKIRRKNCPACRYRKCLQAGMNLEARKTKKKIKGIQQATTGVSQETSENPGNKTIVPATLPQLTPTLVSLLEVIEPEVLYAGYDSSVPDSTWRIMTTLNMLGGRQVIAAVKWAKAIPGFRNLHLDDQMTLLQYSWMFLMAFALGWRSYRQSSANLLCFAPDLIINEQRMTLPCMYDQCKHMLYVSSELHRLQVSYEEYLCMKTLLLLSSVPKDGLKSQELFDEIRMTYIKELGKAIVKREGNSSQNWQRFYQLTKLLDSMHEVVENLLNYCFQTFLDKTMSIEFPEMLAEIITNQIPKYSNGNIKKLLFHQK
Procedure, shortened: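 Reporter read-out: fluorescence intensity following 2 h room-temperature LiveBLAzer B/G FRET substrate loading. Prior step: GR-bla HeLa cells held 4 h, then treated 18 h at 37 C.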

[12] = molecular target: Glucocorticoid receptor (Homo sapiens) (UniProt P04150); test: qHTS assay to identify small molecule antagonists of the glucocorticoid receptor (GR) signaling pathway (AID 720692; active means well fitted inhibition curve with a large enough effect in the signal ratio in the repeat runs, not every such curve was filed as active; the % refers to the signal ratio; further: potency means the concentration at half of the fitted maximal effect)
Procedure, shortened: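 Dexamethasone (5 nM final) stimulated a stably integrated GRE-beta-lactamase reporter in HeLa cells during 18 h co-incubation with compounds; signal was quantified as fluorescence intensity of B/G FRET substrate after 2 h.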

[13] = qHTS assay for identifying genotoxic compounds that show differential cytotoxicity against isogenic chicken DT40 cell lines with known DNA damage response pathways - Rev3 mutant cell line (AID 743014); further: nearly all actives have a fitted effect of over 55% in size; further: potency means the concentration at half of the fitted maximal effect
[14] = qHTS assay for identifying genotoxic compounds that show differential cytotoxicity against isogenic chicken DT40 cell lines with known DNA damage response pathways - Rad54/Ku70 mutant cell line (AID 743015); further: nearly all actives have a fitted effect of over 60% in size; further: potency means the concentration at half of the fitted maximal effect
[15] = qHTS assay to identify small molecule antagonists of the androgen receptor (AR) signaling pathway - cell viability counter screen (AID 743033; further: nearly all actives have a fitted effect of over 45% in size; further: potency means the concentration at half of the fitted maximal effect)
[16] = molecular target: Androgen receptor (Homo sapiens) (UniProt P10275); test: qHTS assay to identify small molecule agonists of the androgen receptor (AR) signaling pathway using the MDA cell line (AID 743040; further: nearly all actives have a fitted effect of over 20% in size)
Androgen receptor (Homo sapiens), sequence (P10275 whole entry, looked up): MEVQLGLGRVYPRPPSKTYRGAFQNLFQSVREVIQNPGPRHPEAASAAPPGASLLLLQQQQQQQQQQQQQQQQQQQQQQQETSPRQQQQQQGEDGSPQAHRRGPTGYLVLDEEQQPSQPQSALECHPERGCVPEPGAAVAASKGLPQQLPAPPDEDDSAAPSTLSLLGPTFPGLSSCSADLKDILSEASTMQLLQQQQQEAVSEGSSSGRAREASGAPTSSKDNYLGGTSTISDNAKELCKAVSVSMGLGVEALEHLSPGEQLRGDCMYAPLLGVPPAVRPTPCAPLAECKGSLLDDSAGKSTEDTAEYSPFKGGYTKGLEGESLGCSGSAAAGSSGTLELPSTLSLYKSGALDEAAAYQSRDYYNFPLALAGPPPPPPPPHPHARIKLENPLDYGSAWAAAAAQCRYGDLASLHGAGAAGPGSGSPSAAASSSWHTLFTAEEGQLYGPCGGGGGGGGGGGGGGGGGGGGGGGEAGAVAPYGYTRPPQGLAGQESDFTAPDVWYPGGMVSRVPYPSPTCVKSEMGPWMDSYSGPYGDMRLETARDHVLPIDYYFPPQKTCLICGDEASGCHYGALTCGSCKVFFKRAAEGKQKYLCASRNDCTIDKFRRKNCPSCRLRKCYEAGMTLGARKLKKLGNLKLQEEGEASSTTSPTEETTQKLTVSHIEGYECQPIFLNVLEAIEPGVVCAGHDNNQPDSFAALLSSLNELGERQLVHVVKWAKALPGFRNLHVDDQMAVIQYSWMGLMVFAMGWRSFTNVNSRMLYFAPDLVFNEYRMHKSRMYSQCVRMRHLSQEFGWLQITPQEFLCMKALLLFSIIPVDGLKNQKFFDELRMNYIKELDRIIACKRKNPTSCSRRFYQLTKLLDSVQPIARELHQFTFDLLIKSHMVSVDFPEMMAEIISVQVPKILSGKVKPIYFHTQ
Procedure, shortened: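 Cells plated, 5 h at 37C/0% CO2; compound or DMSO pinned; 16 h at 37C; ONE-Glo added; luminescence measured after 30 min at room temperature. Reporter line: MDA-kb2 with MMTV-luciferase responsive to AR and GR.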

[17] = molecular target: Androgen receptor (Homo sapiens) (UniProt P10275); test: qHTS assay to identify small molecule antagonists of the androgen receptor (AR) signaling pathway using the MDA cell line (AID 743042; further: nearly all actives have a fitted effect of over 55% in size)
Procedure, shortened: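 Antagonist mode: compounds plus R1881 agonist added to MDA-kb2 AR-luc cells, incubated 16 h at 37C. Luciferase reporter luminescence quantified, with multiplexed CellTiter-Fluor readout for cell viability.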

[18] = qHTS assay to identify small molecule antagonists of the glucocorticoid receptor (GR) signaling pathway - cell viability counter screen (AID 720693); further: nearly all actives have a fitted effect of over 55% in size
[19] = molecular target: Androgen receptor (Homo sapiens) (UniProt P10275); test: qHTS assay to identify small molecule antagonists of the androgen receptor (AR) signaling pathway (AID 743035; active means well fitted inhibition curve with a large enough effect in the signal ratio in the repeat runs, not every such curve was filed as active; the % refers to the signal ratio)
Procedure, shortened: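 Using qHTS, AR-UAS-bla GripTite HEK293 cells received compound, then R1881, and were cultured 16 h at 37C/5% CO2 before a 2 h room-temperature LiveBLAzer B/G FRET substrate step and fluorescence measurement.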

[20] = molecular target: Androgen receptor (Homo sapiens) (UniProt P10275); test: qHTS assay to identify small molecule agonists of the androgen receptor (AR) signaling pathway (AID 743036; active means well fitted activation curve with a large enough effect in the signal ratio in the repeat runs, with a control signal flat, not every such curve was filed as active; the % refers to the signal ratio)
Procedure, shortened: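 Following a 4 h settling period, AR-UAS-bla HEK293 cells were dosed with compounds for 16 h at 37C. A 2 h room-temperature incubation with LiveBLAzer B/G FRET substrate preceded the fluorescence measurement.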

Compound | outcome [1] | Potency [2] | outcome [3] | outcome [4] | outcome [5] | Potency [6] | outcome [7] | Potency [8] | Potency [9] | Potency [10] | Potency [11] | Potency [12] | Potency [13] | Potency [14] | Potency [15] | outcome [16] | Potency [17] | Potency [18] | Potency [19] | outcome [20]
Brc1cc(Br)c(Oc2cc(Br)c(Br)cc2Br)cc1Br | inactive | inactive | inactive | inactive | inactive | inactive | inactive | inactive | inactive | inactive | – | – | – | – | – | – | – | – | – | –
CC(CCC(=O)O)C(=O)O (stereo unspecified) | inactive | inactive | inactive | inactive | inactive | inactive | inactive | – | inactive | inactive | inactive | inactive | inactive | inactive | inactive | – | – | – | – | –
O=c1cc(-c2ccccc2)oc2cc(O)cc(O)c12 | inactive | inactive | inactive | inactive | inactive | inactive | inactive | – | 54.5 µM (active) | inactive | inactive | 19.5 µM (active) | 48.6 µM (active) | 24.3 µM (active) | inactive | inactive | inactive | – | – | –
Cc1cc(O)ccc1O | inactive | inactive | inactive | inactive | inactive | inactive | inactive | inactive | inactive | inactive | – | – | inactive | inactive | inactive | – | – | – | – | –
CC(C)c1nc(CN(C)C(=O)N[C@H](C(=O)N[C@@H](Cc2ccccc2)C[C@H](O)[C@H](Cc2ccccc2)NC(=O)OCc2cncs2)C(C)C)cs1 | inactive | inactive | inactive | inactive | inactive | inactive | inactive | – | inactive and 23.7 µM (active) | inactive | inactive | – | inactive | 23.7 µM (active) | inactive | – | – | inactive | – | –
COc1cc(Nc2c(C#N)cnc3cc(OCCCN4CCN(C)CC4)c(OC)cc23)c(Cl)cc1Cl | inactive | inactive | inactive | inactive | inactive | inactive | inactive | inactive | 1.88 µM (active) | 33.5 µM (active) | – | – | – | – | 23.9 µM (active) | – | – | – | – | –
Cc1ccc(Cl)c(Nc2ccccc2C(=O)O)c1Cl | inactive | inactive | inactive | inactive | inactive | inactive | inactive | inactive | – | inactive | – | – | – | – | inactive | – | – | – | – | –
CN(C)CCN1C(=O)c2ccccc2N(C)c2ccccc21 | inactive | inactive | inactive | inactive | inactive | inactive | inactive | inactive | inactive | inactive | – | – | – | inactive | inactive | – | – | inactive | – | –
CCc1ccccc1 | inactive | inactive | inactive | inactive | inactive | inactive | inactive | – | inactive | inactive | inactive | inactive | inactive | inactive | inactive | – | – | inactive | – | –
Cc1ccccc1S | inactive | inactive | inactive | inactive | inactive | inactive | inactive | inactive | 34.6 µM (active) | inactive | – | – | – | 38.9 µM (active) | inactive | – | – | inactive | – | –
Nc1ncnc2c1ncn2[C@H]1CC[C@@H](CO)O1 | inactive | inactive | inactive | inactive | inactive | inactive | inactive | inactive | 26.6 µM (active) | inactive | – | – | inactive | 23.7 µM (active) | inactive | – | – | – | – | –
Clc1cc(Cl)nc(Cl)n1 | inactive | inactive | inactive | inactive | inactive | inactive | inactive | inactive | – | inactive | – | – | inactive | inactive | inactive | – | – | – | – | –
CN1CC(=O)N2[C@H](c3ccc4c(c3)OCO4)c3[nH]c4ccccc4c3C[C@@H]2C1=O | inactive | inactive | inactive | inactive | inactive | inactive | inactive | – | inactive | inactive | inactive | inactive | inactive | inactive | inactive | – | – | inactive | – | –
C1COC1 | inactive | inactive | inactive | inactive | inactive | inactive | inactive | – | inactive | inactive | inactive | – | inactive | inactive | inactive | – | inactive | inactive | inactive | inactive
